The panel holds about 83,000 compounds, 20% with a hit somewhere; the sample as a whole holds those more often.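 48-hour exposure, single concentration, 96-well plates; percent growth endpoint where 0 means no net growth. Active: below 10.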 Unmarked numbers belong to inactive results. Active and inactive are the calls of the source.
Assays:
Experiment in all cases: NCI-60 one-dose screen, 48 h (100 = growth as untreated, 0 = no growth, -100 = all killed)
Settings in all cases: 10 µM unless noted
[1] = tested on: T-47D breast
[2] = tested on: BT-549 breast
[3] = tested on: MDA-MB-435 melanoma
[4] = tested on: SW-620 colon
[5] = tested on: MCF7 breast
[6] = tested on: HCT-116 colon
[7] = tested on: HCC-2998 colon
[8] = tested on: KM12 colon

Compound | growth [1] | growth [2] | growth [3] | growth [4] | growth [5] | growth [6] | growth [7] | growth [8]
COc1ccc(-c2cc(/C=C/C(=O)c3ccc(OC)c(OC)c3)[nH]n2)cc1 | 22.2% | -34.2% (active) | 21.3% | -70.5% (active) | 6.07% (active) | -40.7% (active) | 92.7% | -79.9% (active)
Cc1ccc(N(CC(=O)Nc2ccc(S(=O)(=O)NC3CCN(C)CC3)cc2)S(=O)(=O)c2ccc(Cl)cc2)cc1 | 58.4% | 86.6% | -44.3% (active) | 10.1% | 39% | 47.6% | 30.4% | 61.2%
NC1(N)C=CC2=C(C=C1)C1(N)C3=C(C=CC(N)(N)C=C3)N2C2(N)C3=C(C=CC(N)(N)C=C3)N1C1=C2C=CC(N)(N)C=C1 | 74.5% | 52.4% | 89.8% | 95.4% | 76.2% | 90.2% | 105% | 93.6%
CC(C)(C)c1cc(-n2c(-c3ccc(Cl)cc3)nc3cc(C(=O)Nc4ccc(Cl)cc4)ccc32)n[nH]1 | 25.2% | 58.7% | 73.3% | 55.9% | 38.5% | 28.2% | 63.9% | 25.9%
CC1(c2ccccc2)OC1C(=O)O (centres undefined) | 117% | 94.9% | 98.7% | 102% | 105% | 101% | 96.5% | 105%
c1cnc2[nH]cc(-c3csc(-c4cn(CCCN5CCCCC5)c5ccccc45)n3)c2c1 | 63.1% | 90.9% | 1.72% (active) | -47.4% (active) | 22.2% | 60.6% | 87.6% | 63.3%
Cc1cc(N(CCCNc2ccnc3cc(Cl)ccc23)Cc2ccco2)nc(N2CCN(C)CC2)n1 | 23.6% | 50.2% | -5.06% (active) | 33.6% | 29% | 28.3% | 86.9% | 63.3%
O=Cc1nc2ccccc2[nH]1 | 91.9% | 101% | 107% | 101% | 96.4% | 88.5% | 107% | 99.8%
O=C(O[C@@H]1Cc2c(O)cc(O)cc2O[C@@H]1c1cc(O)c(O)c(O)c1)c1cc(O)c2c(c1)OCO2 | 91.3% | 96.2% | 105% | 106% | 100% | 86.3% | 104% | 101%
O=C1C(Cl)=C(Nc2ccc(S(=O)(=O)c3ccc(NC4=C(Cl)C(=O)c5ccccc5C4=O)cc3)cc2)C(=O)c2ccccc21 | -39.6% (active) | 31.4% | 10.5% | 0.736% (active) | -55.1% (active) | -85.7% (active) | 47.1% | 5.09% (active)
CC(=O)N1N=C(c2ccc(C)cc2)CC1c1ccc(Oc2ccc(Br)cc2)cc1 (centres undefined) | 60.6% | 89.3% | 97.6% | 86.7% | 81.8% | 87.3% | 96.9% | 85.5%
COC(=O)[C@]12CC[C@@H](C)[C@H](C)[C@@H]1C1=CC[C@@H]3[C@@]4(C)C=C(O)C(=O)C(C)=C4CC[C@@]3(C)[C@]1(C)CC2 | 5.51% (active) | 69.1% | 49% | 27.9% | 17.2% | 18.1% | 9.96% (active) | 30.3%
CC/C(=N/NC(N)=O)c1ccccc1 | 110% | 102% | 110% | 105% | 97% | 109% | 103% | 111%
Cc1ccsc1-c1ccc2c(c1)COC2(CCCN(C)C)c1ccc(F)cc1 (centres undefined) | 48.7% | 81.9% | 17.1% | 54.3% | 22.7% | 23.3% | -48.4% (active) | 42.6%
Cn1cc(-c2nc(-c3cn(C)c4ncccc34)cs2)c2cc(F)ccc21 | 48.1% | 49% | -15.1% (active) | 26.9% | 20% | 18.6% | 53% | 22.2%
N#C/C(=C\c1ccc(-c2ccc(Br)cc2)o1)c1nc(-c2cccs2)cs1 | 40% | 96.8% | 101% | 99.8% | 28.9% | 91% | 91.8% | 95.9%
CN1CCN(c2nc(-c3cccc4ccccc34)nc3sc4c(c23)CCCCCC4)CC1 | 67.2% | 91.9% | 93.3% | 83.8% | 68.2% | 67.9% | 95.8% | 98.8%
COc1ccc2c(c1)c(-c1nc(-c3cn(C)c4ncccc34)cs1)cn2CCN | -0.878% (active) | 96.9% | 95.4% | 62.3% | 16.6% | 80.5% | 55% | 45%
COc1cc(-c2cc3cc(O)ccc3oc2=O)cc(OC)c1OC | 75.7% | 106% | 90.7% | 108% | 87.2% | 88.9% | 116% | 93.2%
Nc1ccc(Cl)cn1 | 86.7% | 104% | 106% | 102% | 94.7% | 95.4% | 113% | 100%
Cc1ccc2c(c1)c(-c1nc(-c3c[nH]c4ncccc34)cs1)cn2C | 45.3% | 104% | 96.5% | 112% | 17.4% | 85.1% | 80% | 57.8%
COC(=O)[C@]12CC[C@@H](C)[C@H](C)[C@@H]1C1=CC[C@@H]3[C@@]4(C)CC(=O)[C@H](OC(=O)c5ccco5)[C@@]5(C)COC(=C45)C[C@@]3(C)[C@]1(C)CC2 | 1.72% (active) | 25.9% | 21.4% | 31.2% | 15.7% | 16.4% | 52.3% | 27.9%
Cc1ccc(-c2ccc(Nc3ccccc3)nn2)cc1S(N)(=O)=O | 84.2% | 80.6% | 8.3% (active) | 51.7% | 78.1% | 79% | 59.8% | 39.3%
S=c1[nH]nc2ccccn12 | 106% | 110% | 108% | 105% | 94.3% | 108% | 102% | 116%
CN(C)c1ccc(N=C2C=CC(=O)C=C2)cc1 | 60.6% | 31.3% | 74.5% | 96.3% | 72.3% | 74.3% | 94.3% | 97.1%
C=C(C)[C@@H]1CC[C@]2(CN)CC[C@]3(C)[C@H](CC[C@@H]4[C@@]5(C)CCC(=O)NC(C)(C)[C@@H]5CC[C@]43C)[C@@H]12 | 53.9% | 80.8% | 92.7% | 75.9% | 41.5% | 11.7% | 97.7% | 81%
COc1cc(/C=N/Nc2ncnc3c2c(C)nn3-c2ccc(F)cc2)ccc1O | 79.8% | 90.4% | 95.4% | 131% | 85.3% | 105% | 99.7% | 71.9%
C=C(C)[C@@H]1CC[C@]2(C(=O)N3CCN(C)CC3)CC[C@]3(C)[C@H](CC[C@@H]4[C@@]5(C)C/C(=C/c6ccc(C(F)(F)F)cc6)C(=O)C(C)(C)[C@@H]5CC[C@]43C)[C@@H]12 | 79.9% | 102% | 97.2% | 99.5% | 87.5% | 89.8% | 107% | 97%
